# In all, about 8,300 sequences were measured (“log2 fold change of degron read counts, EGFP-low vs EGFP+ sorted cells (limma voom), compound-induced degradation”: median about -1.1, highest 2% from about 3.2 on). For the sample, the highest values were picked, then their nearest neighbours and some sequences at random.
# Molecular target: T1, CRBN, Q96SW2
# T1 chain: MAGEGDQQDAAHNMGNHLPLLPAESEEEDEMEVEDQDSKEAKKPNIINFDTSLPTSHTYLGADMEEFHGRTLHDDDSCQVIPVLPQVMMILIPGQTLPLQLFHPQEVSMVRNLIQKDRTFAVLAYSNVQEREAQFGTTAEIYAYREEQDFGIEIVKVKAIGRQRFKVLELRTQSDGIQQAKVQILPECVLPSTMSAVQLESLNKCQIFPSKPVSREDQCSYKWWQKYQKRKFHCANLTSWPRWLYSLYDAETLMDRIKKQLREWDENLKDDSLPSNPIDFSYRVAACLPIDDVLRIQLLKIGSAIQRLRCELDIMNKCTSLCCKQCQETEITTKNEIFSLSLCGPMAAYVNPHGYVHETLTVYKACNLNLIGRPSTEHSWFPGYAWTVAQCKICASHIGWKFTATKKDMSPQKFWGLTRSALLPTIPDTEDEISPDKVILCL
# Test: log2 fold change of degron read counts, EGFP-low vs EGFP+ sorted cells (limma voom), compound-induced degradation; higher = more compound-induced degradation of the degron-EGFP fusion; degrons are variants of IKZF1/3 zinc finger 2; compound dose not given here
# Settings: Jurkat, 18 h
# [1] = compound: compound 19 (5-tert-butyl-thalidomide)
# [2] = compound: compound 22 (5-morpholino-thalidomide)
# [3] = compound: compound 33 (diphenyl IMiD analogue)
# 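Further: pooled lentiviral library of zinc finger degron-EGFP fusions in mCherry-positive Jurkat cells, FACS-sorted after compound exposure, with degron abundance counted by next-generation sequencing.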
Sequence,log2 fold change of degron read counts [1],log2 fold change of degron read counts [2],log2 fold change of degron read counts [3],log2 fold change of degron read counts (compound: thalidomide)
"FVCPVCGATFTQKGNLLRHIKL [46F_47V_49P_50V_52G_53A_54T_55F_67L_, Q9UKT9]",-1.12,1.27,1.62,2.01
"FDCPVCGATFTQKGNLLRHIKL [46F_47D_49P_50V_52G_53A_54T_55F_67L_, Q9UKT9]",1.07,-0.459,0.762,1.24
"FKCPVCGATFTQKGNLLRHIKL [46F_47K_49P_50V_52G_53A_54T_55F_67L_, Q9UKT9]",-1.61,-2.57,-2.5,-0.961
"FLCPVCGATFTQKGNLLRHIKL [46F_47L_49P_50V_52G_53A_54T_55F_67L_, Q9UKT9]",-1.39,-1.44,0.984,1.09
"FWCPVCGATFTQKGNLLRHIKL [46F_47W_49P_50V_52G_53A_54T_55F_67L_, Q9UKT9]",2.12,3.45,1.55,0.523
"FFCPVCGATFTQKGNLLRHIKL [46F_47F_49P_50V_52G_53A_54T_55F_67L_, Q9UKT9]",2.59,3.54,1.59,1.17
"FGCPVCGATFTQKGNLLRHIKL [46F_47G_49P_50V_52G_53A_54T_55F_67L_, Q9UKT9]",3.66,2.4,2.06,1.12
"FNCPVCGATFTQKGNLLRHIKL [46F_47N_49P_50V_52G_53A_54T_55F_67L_, Q9UKT9]",1.23,-0.0199,1.21,0.0692
"FECPVCGATFTQKGNLLRHIKL [46F_47E_49P_50V_52G_53A_54T_55F_67L_, Q9UKT9]",-0.45,-0.774,1.74,2.82
"FQCPVCGATFTQKGNLLRHIKL [46F_47Q_49P_50V_52G_53A_54T_55F_67L_, Q9UKT9]",0.396,2.89,2.57,3.79
"FMCPVCGATFTQKGNLLRHIKL [46F_47M_49P_50V_52G_53A_54T_55F_67L_, Q9UKT9]",-1.09,0.0816,1.9,1.06
"FCCPVCGATFTQKGNLLRHIKL [46F_47C_49P_50V_52G_53A_54T_55F_67L_, Q9UKT9]",1.17,1.86,2.81,2.11
"FRCNQCGHPFTQKGNLLRHIKL [46F_47R_49N_50Q_52G_53H_54P_55F_67L_, Q9UKT9]",-1.26,-1.57,-1.18,-0.69
"FWCPICGRRFTQKGNLLRHIKL [46F_47W_49P_50I_52G_53R_54R_55F_67L_, Q9UKT9]",-0.549,1.78,-0.519,-0.365
"FDCNQCGRPFTQKGNLLRHIKL [46F_47D_49N_50Q_52G_53R_54P_55F_67L_, Q9UKT9]",-2.11,-2.72,-2.47,-2.01
"FTCEVCGAKFTQKGNLLRHIKL [46F_47T_49E_50V_52G_53A_54K_55F_67L_, Q9UKT9]",0.575,1.8,-0.259,2.77
"FVCPICGHVFTQKGNLLRHIKL [46F_47V_49P_50I_52G_53H_54V_55F_67L_, Q9UKT9]",-1.93,-1.85,-1.17,-0.831
"FFCNQCGHRFTQKGNLLRHIKL [46F_47F_49N_50Q_52G_53H_54R_55F_67L_, Q9UKT9]",-1.77,-1.83,-1.97,-1.98
"FTCSVCGHMFTQKGNLLRHIKL [46F_47T_49S_50V_52G_53H_54M_55F_67L_, Q9UKT9]",-2.72,-3.24,-2.66,-2.24
"FYCPVCGATFTQKGNLLRHIKL [46F_47Y_49P_50V_52G_53A_54T_55F_67L_, Q9UKT9]",2.81,3.38,2.28,1.02
"FHCPVCGATFTQKGNLLRHIKL [46F_47H_49P_50V_52G_53A_54T_55F_67L_, Q9UKT9]",1.14,1.21,1.72,-0.00776
"FACPVCGATFTQKGNLLRHIKL [46F_47A_49P_50V_52G_53A_54T_55F_67L_, Q9UKT9]",3.23,1.68,1.17,0.555
"FWCNQCGHQFTQKGNLLRHIKL [46F_47W_49N_50Q_52G_53H_54Q_55F_67L_, Q9UKT9]",-2.03,-2.39,-2.26,-1.81
"FTCNICGAIFTQKGNLLRHIKL [46F_47T_49N_50I_52G_53A_54I_55F_67L_, Q9UKT9]",-1,0.0209,0.936,1.06
"FYCDICGANFTQKGNLLRHIKL [46F_47Y_49D_50I_52G_53A_54N_55F_67L_, Q9UKT9]",2.78,3.42,1.2,-0.676
"FLCDICGANFTQKGNLLRHIKL [46F_47L_49D_50I_52G_53A_54N_55F_67L_, Q9UKT9]",-1.24,-1.68,0.196,-0.528
"FHCDICGANFTQKGNLLRHIKL [46F_47H_49D_50I_52G_53A_54N_55F_67L_, Q9UKT9]",-0.867,-0.624,-1.82,-2.82
"FECDICGANFTQKGNLLRHIKL [46F_47E_49D_50I_52G_53A_54N_55F_67L_, Q9UKT9]",-1.28,-2.43,0.537,0.012
"FCCDICGANFTQKGNLLRHIKL [46F_47C_49D_50I_52G_53A_54N_55F_67L_, Q9UKT9]",0.761,0.588,0.858,-0.326
"FWCDICGANFTQKGNLLRHIKL [46F_47W_49D_50I_52G_53A_54N_55F_67L_, Q9UKT9]",2.81,3.71,1.34,0.139

# Source: the supplement of paper PMC12645437, “Orthogonal IMiD-Degron Pairs Induce Selective Protein Degradation in Cells” (ACS Chemical Biology, 2025)
